Reference: PubChem BioAssay (NCI)
Compounds without any hit were thinned out: in the full panel of roughly 83,000, 20% have a hit.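 The endpoint reported here, percent growth, reads 100 for growth as untreated, 0 for no net growth and -100 for all cells dead.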 Values without a mark were called inactive. Activity calls are given as the source filed them.

The molecules below were run on SNB-75 CNS (assay: NCI-60 one-dose screen, 48 h (100 = growth as untreated, 0 = no growth, -100 = all killed)). Settings: 10 µM unless noted.
Experimental: Growth inhibition of the SNB-75 human tumor cell line is measured as a screen for anti-cancer activity. Cells are grown in 96 well plates and exposed to the test compound for 48 hours. Compounds are tested at a single concentration, which is 10^-5 M for most compounds. The reported endpoint is percent growth (GI% or GIPRCNT), where numbers from 0 - 100% represent growth inhibition, and numbers from -100% - 0 represent cell death. For example, a value of 40 represents 60% growth inhibition. A value of 0 means no net growth occurred over the course of the experiment. A value of -40 indicates 40% of cells at the beginning of the experiment died by the end of the experiment. A value of -100 means all cells are dead at the end of the experiment.
NCI-60 Human Tumor Cell Lines Screen was performed using the standard one-dose NCI protocol, which is described in more detail at https://dtp.cancer.gov/discovery_development/nci-60/default.htm.
Compounds with GIPRCNT values below 10 were considered active. Activity score was based on GIPRCNT using the following formula: […]
Score is 0 for GIPRCNT values of 100 or above, 50 for GIPRCNT values of 0, and 100 for GIPRCNT values of -100.

Structure (SMILES) | growth
COc1ccc(NC(=O)Nc2ccc(OCc3ccc(F)cc3)cc2)cc1 | 63.6%
Cn1cc(-c2nc(N)nnc2-c2c[nH]c3ccc(Br)cc23)c2cc(Br)cnc21 | -0.672% (active)
CC(C)CSc1nc(NCCc2c[nH]c3ccccc23)c(C#N)c(-c2ccccc2)n1 | 82.8%
Cc1ccc2c(N)c(C(=O)Nc3ccc(-c4ccccc4)cc3)sc2n1 | 53.8%
NS(=O)(=O)c1ccc(N=Nc2c(O)n(CC(=O)Nc3ccccc3Cl)c3ccccc23)cc1 | 52.8%
COc1ccc(C2(SCCNCc3cc(N(C)C)ccn3)c3ccccc3C=Cc3ccccc32)cc1 | 9.76% (active)
Cc1ccc(-c2nc(C#N)c(S(=O)(=O)N3CCN(S(=O)(=O)c4ccccc4)CC3)o2)cc1 | 103%
N#Cc1c(-c2cccnc2)cc(-c2ccc3ccccc3c2)[nH]c1=O | 14.4%
Cc1ccc(/C=C/c2n(Cc3ccc4ccccc4c3)c3ccccc3[n+]2Cc2ccc3ccccc3c2)cc1 | -88.3% (active)
COc1cc2oc(-c3cccc(C(=O)Nc4ccc(Cl)cc4)c3)cc(=O)c2c(OCCNC(=O)[C@H](CO)NC(=O)OC(C)(C)C)c1OC | 74.5%
COc1cc(-c2cc(-c3cccc(OCC(=O)O)c3)[nH]c(=O)c2C#N)cc(OC)c1OC | 116%
O=C(c1ccccc1)c1ccc2nc(-c3ccc(F)cc3)[nH]c2c1 | 82%
CCOC(=O)C1=C(N)N(c2ccccc2)C2=C(C(=O)CC(C)(C)C2)C1c1ccccc1Cl (stereo not given) | 66.3%
CC1=C(C(=O)OCc2ccccc2)C(c2c(O)cc(O)cc2O)n2c(nc3ccccc32)N1 (stereo not given) | 13%
CCOc1ccc(-c2c(C#N)c(-c3ccc(Cl)cc3)nc3n[nH]c(-c4ccc(Cl)cc4)c23)cc1OC | 58.5%
C#CCOc1cc(N(CC)CC)ccc1C(C(=O)NC(C)(C)C)N(C(=O)C1CCc2cc(F)ccc2O1)c1ccc(F)c(Cl)c1 (stereo not given) | 59%
COc1ccc(C(=O)/C=C/c2ccc(Cl)c(Cl)c2)cc1S(N)(=O)=O | 6.46% (active)
Cn1nc(C(F)(F)F)cc1-c1cc(Cl)c(COc2ccc(Cl)cc2)c(-c2ccc(Cl)c(C(F)(F)F)c2)c1O | -22.5% (active)
N#Cc1c(-c2ccc(Br)cc2)nc2n[nH]c(-c3ccc(Br)cc3)c2c1-c1ccc(F)cc1 | 94.5%
COc1ccc(NC(=O)[C@H](C)N)cc1C(=O)Nc1cccc(C2CC(=O)c3c(cc(OC)c(OC)c3OC)O2)c1 (stereo not given in full) | 88.6%

Structure (SMILES) | growth
CC(=O)OC[C@@]1(C)C2CC[C@]3(C)C(CC=C4C5CC(C)(C)CC[C@]5(C(=O)Nc5ccc(C)cc5)CC[C@]43C)[C@@]2(C)C[C@@H](OC(C)=O)[C@@H]1OC(C)=O (stereo not given in full) | 57%
CCCSc1nc(NCCc2c[nH]c3ccccc23)c(C#N)c(-c2ccccc2)n1 | 87.7%
O=C1Nc2cc(Cl)ccc2/C1=C/c1cccc(OCc2ccccn2)c1 | 51.3%
O=C(/C=C/Nc1ccc(Cl)cc1)c1ccc2c(c1)Nc1ccccc1S2 | -24.4% (active)
COc1cc2oc(-c3cccc(C(=O)Nc4ccc(Cl)cc4)c3)cc(=O)c2c(OCCNC(=O)[C@H](CCC(=O)OC(C)(C)C)NC(=O)OC(C)(C)C)c1OC | 74.2%
O=C(N/N=C/c1ccc(-c2ccc(O)cc2)o1)c1[nH]c2ccc(Br)cc2c1-c1ccccc1 | -2.73% (active)
COC1=C[C@]23CCC(=O)N2CCc2cc4c(cc2[C@@H]3[C@@H]1OC(=O)[C@H](C)O)OCO4 | -10.6% (active)
C=C1CC[C@@H]2[C@]3(C)COC(c4cn[nH]c4-c4ccc(C)cc4)O[C@@H]3CC[C@@]2(C)[C@@H]1C/C=C1/C(=O)OCC1O (stereo not given in full) | 87.8%
CC1(C)CC[C@]2(C(=O)O)CC[C@]3(C)C(=CCC4[C@@]5(C)C[C@@H](O)[C@@H]6OC(c7cccc(Br)c7)OC[C@@]6(C)C5CC[C@]43C)C2C1 (stereo not given in full) | 85.1%
N#Cc1cnn(C(=O)c2ccccc2Br)c1NC(=O)c1ccc(Br)cc1Cl | 106%
CC(=O)Nc1ccc(-c2cn(-c3cccc(C(=O)Nc4ccc(N5CCN(C)CC5)cc4)c3)nn2)cn1 | 99%
N#Cc1c(-c2ccccc2Cl)cc(-c2ccc3ccccc3c2)[nH]c1=O | -37.1% (active)
Cc1sc(C(NC(=O)OCCn2c([N+](=O)[O-])cnc2C)C(F)(F)Cl)nc1-c1ccc(OC(F)(F)F)cc1 (stereo not given) | -32.9% (active)
COc1ccc(CCC2c3c(cc4c(c3OC)OCO4)CCN2C)cc1 (stereo not given) | 2.42% (active)
C#CCOc1cc(N(CC)CC)ccc1C(C(=O)NC(C)(C)C)N(C(=O)C1CCc2cc(F)ccc2O1)c1ccc(F)cc1 (stereo not given) | 60.5%
COc1ccc(NC(=O)Cn2c3c(sc2=O)[C@H]2[C@@H](O)[C@@H](O)[C@H](O)[C@@H]2CS3)cc1 | 88.5%
COc1cc(NC(=O)c2cccc(C3CCc4c(cc(OC)c(OC)c4OC)O3)c2)cc(OC)c1OC (stereo not given) | 11.5%
COc1cc(CNC(=O)/C=C/c2ccc3c(c2)OCO3)ccc1OCc1cn(-c2cccc(C(F)(F)F)c2)nn1 | 41.1%
COc1ccc2cc([C@H](C)C(=O)N/N=C/c3ccc(Br)cc3)ccc2c1 | 71.4%
NS(=O)(=O)c1ccc(-n2cc(-c3cccc(NC(=O)c4cc(C(F)(F)F)cc(C(F)(F)F)c4)c3)nn2)cc1 | 37.5%
